The supplement of paper PMC12350171
Where a name gives a salt, the structure may show the parent alone. Values without a mark were called inactive.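 How the source made its calls: active = normalised median growth AUC below 0.1 of DMSO control; inactive = AUC 0.1 or higher.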

Columns and labels:
Test in all cases: growth AUC normalised to DMSO control (median) (fraction of control); higher = less growth inhibition, active = hit call of the paper
Settings in all cases: 20 µM
P. vulgatus RND KO = system: P. vulgatus RND KO
Summary of the method: (§1)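 Each strain went through two overnight passages under anaerobic conditions before growth in mGAM in 96-well plates, starting at OD578 0.01, with each compound from the approved-drug library at 20 μM and 1% DMSO. Inside an anaerobic incubator, OD578 was recorded every hour for 24 h. Growth curves were cut off at entry into stationary phase, and the area under the curve was calculated by the trapezoidal rule and normalised to vehicle wells on the same plate. Reported values are medians of three biological replicates.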

P. vulgatus WT = system: P. vulgatus WT
Summary of the method: as §1

[1] = system: S. enterica typhimurium WT
Summary of the method: as §1

[2] = system: S. enterica typhimurium tolC KO
Summary of the method: as §1
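Further: active when median AUC fell below 0.1.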

| SMILES | growth AUC normalised to DMSO control (P. vulgatus RND KO) | growth AUC normalised to DMSO control (P. vulgatus WT) | growth AUC normalised to DMSO control [1] | growth AUC normalised to DMSO control [2] |
| --- | --- | --- | --- | --- |
| CCOC(=O)[C@H](CCc1ccccc1)N[C@H]1CS[C@H](c2cccs2)CN(CC(=O)O)C1=O [Temocapril hydrochloride] | 1.02 | 1.03 | 1 | 1 |
| Oc1cc(O)c2c(c1)O[C@H](c1ccc(O)c(O)c1)[C@@H](O)C2 [Cianidanol] | 1 | 1.01 | 1.01 | 0.994 |
| Cc1nc2ccccc2n1Cc1ccc(Cl)cc1 [Chlormidazole] | 0.974 | 0.95 | 0.951 | 0.833 |
| COc1c(O)cc2c(c1O)[C@@H]1O[C@H](CO)[C@@H](O)[C@H](O)[C@H]1OC2=O [Bergenin] | 1.04 | 1.01 | 1.02 | 0.995 |
| O=[N+]([O-])c1ccc(O)c2ncccc12 [Nitroxoline] | 0.0544 (active) | 0.0282 (active) | 0.237 | 0.169 |
| COc1cc(C(=O)NC2CCCNC2)cc(OC)c1OC (stereo not drawn) [Troxipide] | 1.07 | 1.1 | 0.998 | 0.995 |
| C/C(=C1\CCOC(=O)S1)N(C=O)Cc1cnc(C)nc1N [Cycotiamine] | 1.01 | 1.07 | 0.995 | 1 |
| O=C(Cn1cnnn1)N[C@@H]1C(=O)N2C(C(=O)O)=C(CSc3nncs3)CS[C@H]12 [Ceftezole] | 0.00781 (active) | 0.00376 (active) | 0.0119 (active) | 0.00306 (active) |
| CCNC(=O)CCC/C=C\C[C@@H]1[C@@H](/C=C/[C@@H](O)CCc2ccccc2)[C@H](O)C[C@@H]1O [Bimatoprost] | 1.03 | 1.04 | 1.01 | 0.99 |
| CC=CC1=C(C(=O)O)N2C(=O)[C@@H](NC(=O)[C@H](N)c3ccc(O)cc3)[C@H]2SC1 [Cefprozil] | 1.45 | 1.42 | 1.01 | 0.983 |
| Cc1cccc(C)c1NC(=O)CC12CCCN1CCC2 [Pilsicainide Hydrochloride] | 1.05 | 1.09 | 1 | 1 |
| Cc1cc2nc3ccc(=[N+](C)C)cc-3sc2cc1N [Tolonium chloride] | 0.996 | 1 | 0.981 | 0.987 |
| CC(=O)OCC(=O)[C@@]1(O)CC[C@H]2[C@@H]3CCC4=CC(=O)C=C[C@]4(C)[C@@]3(Cl)[C@@H](Cl)C[C@@]21C [Dichlorisone acetate] | 0.976 | 0.97 | 0.989 | 0.956 |
| O=C(O)C1CSCN1 (stereo not drawn) [Timonacic] | 0.993 | 0.999 | 0.998 | 0.998 |
| Brc1c(NC2=NCCN2)ccc2nccnc12 [Brimonidine L-tartrate] | 0.994 | 1.02 | 0.999 | 1.01 |
| CC1(C)S[C@@H]2[C@H](NC(=O)C(C(=O)O)c3ccccc3)C(=O)N2[C@H]1C(=O)O (stereo partly drawn) [Carbenicillin disodium salt] | 0.0099 (active) | 0.00958 (active) | 0.0868 (active) | 0.00344 (active) |
| CCCc1c2oc(C(=O)O)cc(=O)c2cc2c(=O)cc(C(=O)O)n(CC)c12 [Nedocromil sodium] | 1.02 | 1.03 | 0.992 | 0.995 |
| C[C@H]1[C@H](OC(=O)CCC(=O)O)O[C@@H]2O[C@@]3(C)CC[C@H]4[C@H](C)CC[C@@H]1[C@@]24OO3 [Artesunate] | 1.01 | 1 | 1 | 1.01 |
| Cc1cc2nc3c(=O)[nH]c(=O)nc-3n(C[C@H](O)[C@H](O)[C@H](O)CO)c2cc1C [Riboflavine] | 1.11 | 1.07 | 1 | 0.991 |
| Nc1cc(C(Cl)=C(Cl)Cl)c(S(N)(=O)=O)cc1S(N)(=O)=O [Clorsulon] | 1.02 | 0.998 | 1 | 0.999 |
| CC(C)(C)C(=O)C(Oc1ccc(Cl)cc1)n1ccnc1 (stereo not drawn) [Climbazole] | 0.968 | 0.984 | 0.993 | 0.953 |
| CCC(NC(C)C)C(O)c1ccc(O)c2[nH]c(=O)ccc12 (stereo not drawn) [Procaterol hydrochloride] | 1.08 | 1.09 | 1 | 0.987 |
